This is a sample that favours compounds with a hit; in the whole collection about 7.1% have one here.
ATXN2 expr inh = reduces ATXN2 reporter expression in HEK-293 cells | HEK-293 ATXN2-luciferase reporter, luminescence, 24 h | Potency, µM (top dose mostly 57 µM), inactives show at the top dose activity change, negative = inhibition, actives largely listed as inhibitors | 360,000 tested, 0.72% active | AID 1745845; also: potency is read from the fitted curve at half-maximal effect; % is scaled to controls: 0 for no effect and ±100 for the full control effect; nearly all actives have a fitted effect of over 55% in size
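ATXN2-luciferase reporter cells (luciferase flanked by upstream and downstream ATXN2 gene portions) were treated 24 h at 37 °C with compounds at up to 57 uM. SteadyGlo luminescence gave expression; GF-AFC fluorescence gave viability.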
ATXN viability = reduces viability in counter-screen for ATXN expression inhibitors. 400,000 tested, 0.49% active. Potency, µM (top dose mostly 56.7 µM), hits mostly cytotoxic. S2 cells (HEK-293 line with an ATXN2-luciferase reporter) viability, CellTiter-Fluor protease fluorescence, 24 h; also: potency is read from the fitted curve at half-maximal effect; nearly all actives have a fitted effect of over 40% in size
PINK1 expr mod = modulators of PINK1 expression. PINK1 immunofluorescence, high-content cytometry, 24 h. AID 624263. Potency, µM (series often up to 76.6 µM), without a hit: at the top dose activation (PINK1 increase), most hits filed as activators. 410,000 tested, 0.2% active; active = well fitted activation curve with a large enough effect; inconclusive = small, poorly fitted or top-dose-only effect; cell line not stated here; also: potency is read from the fitted curve at half-maximal effect; % of control where 0% means no effect; nearly all actives have a fitted effect of over 65% in size
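PINK1 protein level read as immunofluorescence by microplate cytometer in a fixed, stained stable cell line after 24 h exposure to five compound concentrations, with CCCP as control.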
MCF10A rerep = inducers of DNA re-replication in MCF 10A breast cells. Potency, µM (titrated, usually from 46.1 µM), for inactives: at the highest dose activity, positive = re-replication, usual class: activators. 350,000 tested, 2.9% active. AID 624296. MCF 10A DNA re-replication, Hoechst nuclear intensity, 48 h; also: potency is read from the fitted curve at half-maximal effect; % of control where 0% means no effect; nearly all actives have a fitted effect of over 50% in size
IL-1B inflam inh = blocks inflammasome-driven IL-1 beta release | THP-1 LPS/ATP IL-1B secretion, AlphaLISA, 16 h; stronger effect = lower value | 360,000 tested, 4.7% active | activity change, % at 57.5 µM; in the data active = activity change below about -50%; inconclusive = mostly about -30% to -49%; also: % is scaled to controls: 0 for no effect and ±100 for the full control effect
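Secreted IL-1B measured by AlphaLISA bead assay after 16 h compound exposure of THP-1 cells; compounds (final up to 57.5 uM) added 1 h before LPS (250 ng/mL) and ATP (1.25 mM) stimulation; lower signal means less secretion.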
SW480 rereplic = induces DNA re-replication in SW480 colon adenocarcinoma cells; SW480 DNA re-replication, Hoechst DNA content imaging, 48 h; Potency, µM (doses to about 46.1 µM), for inactives: at the top dose re-replication activation, actives largely listed as activators; 340,000 tested, 1.8% active; AID 624297; also: potency is read from the fitted curve at half-maximal effect; % of control where 0% means no effect; nearly all actives have a fitted effect of over 55% in size
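Per well, 250 cells were exposed to pinned compound for 48 hr. Nuclear DNA was visualised with Hoechst (40 min, 37 C) and total object intensity recorded by fluorescence scanning.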
* = called active by the depositor; i = inactive; ? = inconclusive; / = not tested or not shown; [ ] = another dose, or the depositor's remark. Unless noted, calls follow the shape of the dose curve; as a rule, active = well fitted curve in the direction sought with a large enough effect; inconclusive = small, poorly fitted or top-dose-only effect, or another doubt; inactive = no such curve, though single readings can be large; an effect the other way counts as inactive or inconclusive.

SMILES	ATXN2 expr inh	ATXN viability	PINK1 expr mod	MCF10A rerep	IL-1B inflam inh	SW480 rereplic
CCc1ccc(C(=O)/C=C/Nc2ccc(S(=O)(=O)Nc3onc(C)c3C)cc2)cc1	22.6%	i	1.8%	25.9µM*	-18.6	13.0%
Cc1ccc(-c2nn(-c3cccc([N+](=O)[O-])c3)c3c2cnc2ccc(F)cc23)cc1	13.8%	i	0.1%	/	/	/
COc1ccccc1C(CNC(=O)c1cccc(S(=O)(=O)N2c3ccccc3CC2C)c1)N(C)C (centres undefined)	-18.2%	i	0.4%	?	-53.9*	204.9%
COc1cc(SC)ccc1C(=O)Nc1cccc(C)n1	9.4%	i	-0.6%	?	-69.7*	-1.4%
O=C(Nc1ccc(F)cc1F)C1CCCN(c2ncnc3c2nc2n3CCCCC2)C1 (centres undefined)	4.2%	i	-0.6%	?	-55.5*	-1.0%
COc1ccc(C(=O)CC(=O)C(=O)Nc2cc(C)ccc2C)cc1	-5.9%	i	7.5%	4.7%	48.6	?
CC(C)OC(=O)c1ccc(NC(=O)C2C3CC4OC(=O)C2C4C3)cc1 (centres undefined)	55.4%	i	-1.5%	-10.0%	2.5	0.2%
O=C(NCCc1csc(-c2ccc(C(F)(F)F)cc2)n1)c1ccc(F)c(F)c1	20µM*	?	?	/	/	/
O=C(NCC1CCCO1)c1cc(-c2ccccc2)on1 (centres undefined)	29.8%	i	/	-13.9%	-79.9*	-6.4%
COc1ccc(N2CCN(C3CCCN(Cc4cccc(C(C)=O)c4)C3)CC2)cc1 (centres undefined)	86.4%	i	4.7%	23.1µM*	3.1	-15.6%
Clc1cncc(Cl)c1N/N=C/c1ccncc1	-1.5%	i	-3.7%	16.5%	-94.9*	-3.3%
CCCn1c(=N)c(C(=O)NCC2CCCO2)cc2c(=O)n3cccc(C)c3nc21 (centres undefined)	-25.9%	/	-1.4%	11.6µM*	?	?
CC(=O)Nc1ccc(C(=O)CSc2nnc(-c3ccccc3)n2-c2ccccc2)cc1	2.5%	i	0.0%	/	/	/
O=C(O)/C=C\C(=O)Nc1ccc(N2CCN(c3ccc(Cl)cc3)CC2)cc1	-19.1%	i	1.7%	-1.7%	-24.8	-0.6%
COc1ccc(-c2csc(NC(=O)c3c(C)noc3C)n2)cc1OC	/	/	0.9%	/	?	/
Cc1c(Cl)cccc1NC(=O)CSc1ncnc2c1cnn2CCc1ccccc1	-19.4%	i	13.6%	10µM*	-10.6	-1.0%[9.22 µM]
OC(CNCc1ccc(-c2ccccc2)cc1)c1ccccc1 (centres undefined)	-38.8%	i	12.4%	18.4µM*	-73.1*	18.4µM*
COc1ccc2ccccc2c1-c1sc(Nc2ccccc2)n[n+]1-c1ccc(F)cc1	28.2µM*	28.2µM*	?	4.7%	-78.1*	?
COc1ccc(CN(C(=O)c2cccs2)C(C(=O)NC2CCCCC2)c2ccc3ncccc3c2)cc1 (centres undefined)	-12.5%	?	-0.8%	-2.8%	0.0	-1.9%
COc1cc2c(cc1OC)C(c1cccc(Cl)c1)CC(=O)N2 (centres undefined)	7.2%	i	1.4%	0.2%	68.0	-5.8%[9.22 µM]
Cc1cc(OCC(O)CNC(C)c2ccccc2)ccc1C(C)C (centres undefined)	-13.3%	?	-1.9%	?	-90.5*	?
C=CCn1c(SCc2cc(C(C)=O)ccc2OCC)nc2ccccc2c1=O	-13.6%	?	?	1.03µM*	51.4	1.84µM*
O=C(CSCc1cnn(-c2ccccc2)c1-n1cccc1)NCc1ccc(F)cc1	/	/	-0.6%	/	/	/
O=C(OC(c1ccc(NS(=O)(=O)c2ccccc2)cc1)(C(F)(F)F)C(F)(F)F)c1ccccc1	?	?	1.8%	18.4µM*	6.2	?
N#C/C(=C\c1cccc(NC(=O)c2ccccc2Cl)c1)C(=O)NCCc1ccccc1	-37.3%	i	-1.9%	?	-101.1*	18.4µM*
SMILES	ATXN2 expr inh	ATXN viability	PINK1 expr mod	MCF10A rerep	IL-1B inflam inh	SW480 rereplic
COc1ccc(CCn2c(-c3ccco3)nc3ccccc3c2=O)cc1OC	-15.2%	?	-2.0%	?	-54.0*	8.6%
COC(=O)c1c(N)c(C#N)c2n1CCCCC2	9.3%	i	8.91µM*	?	-7.0	-11.7%
COc1ccc(C(C(=O)NC2CCCCC2)N(C(=O)c2cccs2)c2ccc3c(c2)OCO3)cc1 (centres undefined)	3.5%	i	/	?	3.8	4.3%
COc1ccc(CC(N)c2csc(Nc3ccc(C(=O)c4ccccc4)cc3)n2)cc1 (centres undefined)	35.5µM*	?	-1.0%	/	-69.7*	/
Fc1ccc2nc(Nc3nc4cc5c(cc4s3)OCO5)sc2c1	116.0%	i	8.6%	?	9.2	0.0%
Cc1ccc2nc(NC(=O)CN(C)S(=O)(=O)c3cccc4nsnc34)sc2c1	?	i	13.8%	?	1.8	2.31µM*
CCOC(=O)COc1ccccc1/C=N/O	-0.2%	i	0.3%	1.7%	0.0	-4.2%
CCCCn1c(N)c(N(CC)C(=O)c2cc3c(s2)CCCCC3)c(=O)[nH]c1=O	-2.1%	i	0.2%	2.1%	-3.1	1.3%
CCNc1nc(NCC)nc(N(C#N)CCOc2ccccc2)n1	-10.7%	i	-2.0%	1.4%	-6.2	-0.9%
COc1ccccc1C(CNC(=O)c1cccc(S(=O)(=O)N2CCCc3ccccc32)c1)N(C)C (centres undefined)	5.0%	?	-0.1%	24.7%	?	5.1%
COc1cc(-c2cc(C)c3c(OC)ccc(OC)c3n2)cc2c1OCCN(C(=O)CCn1ccc(C)n1)C2	/	?	-0.2%	/	/	/
CCOC(=O)C1CCN(C(=O)c2ccc(NS(=O)(=O)c3ccc(F)cc3C)cc2)CC1	-1.7%	i	-0.3%	1.9%	-97.1*	-0.7%
CCn1c(C)nc2cc(NS(=O)(=O)c3ccccc3)cc(C(=O)N3C[C@@H](C)O[C@@H](C)C3)c21	/	?	0.1%	/	/	/
COc1ccc(-c2noc(CSc3nnc(Cc4ccccc4)n3-c3ccc(F)cc3)n2)cc1	?	/	6.2%	/	/	/
Cc1ccc(NC(=O)NNC(=O)COc2ccc(Cl)cc2)cc1	/	i	1.2%	-3.6%	6.4	-10.8%
COCc1cc(CN2CCCC2)c(O)c2ncccc12	?	?	-1.2%[38.3 µM]	7.3%	100.7	-0.7%
COc1ccc2oc(=O)c(-c3cn4ccc(C)cc4n3)cc2c1	/	/	10.6%	14.6µM*	87.7	?
COC(=O)[C@@H]1Cc2c([nH]c3ccccc23)C(C)(C)N1C(=O)CCl	?	?	-1.2%	18.4µM*	-98.2*	6.51µM*
O=C(Nc1ccc2c(c1)Cc1cc([N+](=O)[O-])ccc1-2)C(F)(F)F	-14.4%	i	1.2%	-0.5%	-7.9	?
O=C(NCCC1CCCCN1S(=O)(=O)c1cccs1)C(=O)Nc1ccccc1 (centres undefined)	0.3%	i	0.4%	?	?	3.1%
CCOC(=O)CNS(=O)(=O)c1ccc2c3c(cccc13)C(=O)N2CC	-15.4%	/	1.1%	20.1%	-86.0*	14.5%
CCN(CC)c1ccc(C(=O)NCc2ccc3c(c2)CCN3C(=O)c2ccc(F)cc2)cc1	/	/	3.1%	/	/	/
CCCCCc1ccc(OCCCC[n+]2cccc(C)c2)c(CCCCC)c1	10µM*	?	-3.0%	?	-95.8*	?
